Source: ChEMBL document CHEMBL4513216, “Probing the Open Global Health Chemical Diversity Library for Multistage-Active Starting Points for Next-Generation Antimalarials” (ACS Infect Dis, 2020)
The campaign covered roughly 69,000 compounds. About 8,600 (12%) showed an effect of 50% or more. Shown is part of a subset that was picked to be rich in strong results.

What follows are molecules tested on Plasmodium berghei (assay: Screen against P. berghei liver stage (PbLuc), transformed with Luciferase, at 10uM). Settings: tested at 10 uM.
Format: functional, HepG2

Structure (SMILES)	INHIBITION [%]
N#Cc1ccc(CNC(=O)NCCNC(=O)C2CCCC2)c(F)c1	52.8
CC(CN1CCCC1=O)NC(=O)c1ccc(-c2ccco2)[nH]c1=O (stereo not given)	16.6
CCN1C[C@H]2C3(CCN(C(=O)NC(C)C)CC3)CC[C@@]2(C(=O)N(C)C)C1	28.5
Cc1cc(CN(C)C(=O)c2ccc(F)c(C(F)(F)F)c2)no1	23.5
COCC1CN(C(=O)CC2Cc3ccccc3C2)Cc2c1cnn2C (stereo not given)	59
COCCN1C(=O)[C@@H]2CC[C@H]1CN(C(=O)CCc1n[nH]c(C)c1C)C2	34.9
Cn1cc(CN2CC[C@H]3O[C@H](C(=O)NCc4ccco4)CC[C@H]32)cn1	-20.6
O=C(c1ccc(Cl)s1)N1CCCn2nc(CN3CC[C@H](F)C3)cc2C1	45
OCC1(O)CCCN(Cc2noc(-c3ccccc3)n2)CC1 (stereo not given)	41.2
N#Cc1ccc(OC2CCN(C(=O)COCC3CCCO3)CC2)cc1 (stereo not given)	-13.9
CC(C)NC(=O)c1ccc2c(c1)nc1n2CCN(Cc2ccccc2)C1	33.3
c1cnc(N2CCO[C@H]3CN(CC4CCCC4)C[C@H]32)cn1	42.1
COCC1CN(S(=O)(=O)Cc2ccc(C)cc2)Cc2c1cnn2C (stereo not given)	-0.554
O=C([C@H]1C[C@H]2OCC[C@H]2N(C(=O)c2ccnnc2)C1)N1CCCCO1	19.5
Cc1noc(C2CCC3(CCN(C(=O)c4cnn(C)c4)CC3)O2)n1 (stereo not given)	44.1
CN(C)C(=O)[C@@H]1CCO[C@@H]2CCN(CCOCc3ccccc3)C[C@H]21	43.1
CSc1ncc(CNC(C)c2cnn(-c3ccc(F)cc3F)c2C)cn1 (stereo not given)	50.3
COCCn1/c(=N\C(=O)CN(C)S(C)(=O)=O)sc2cc(OC)ccc21	2.29
CN(C(=O)CN1CCc2nn(C)c(=O)cc2C1)c1nccs1	29
Cn1cccc1CN(C(=O)CC(CC(=O)O)c1cccs1)C1CC1 (stereo not given)	-42.1
CNC(=O)COc1cccc(CNC(=O)c2c(C)noc2C(C)C)c1	37.4
COCC1CC2(CCN(CC3CC3)CC2)CN1c1ncccn1 (stereo not given)	18.2
O=C(c1ccc(Cl)cc1)N1CCC(N2CCOC2=O)CC1	41.6
CC(C)CCN1C(=O)C2(NC(=O)c3ccccc3O2)c2ccccc21 (stereo not given)	55.1
O=C(c1cncs1)N1CCCC1c1ccn[nH]1 (stereo not given)	-28.6
O=c1c2c[nH]c(N3CCCC3)nc-2cn1CCc1ccc(Cl)cc1	15.1
O=C1N(CCCc2ccccc2)CCCC1(O)CNCC1CCCCC1 (stereo not given)	39.5
Cn1cc(C(=O)NCc2cn3c(n2)CN(CC2CCOC2)CC3)cn1 (stereo not given)	-11.6

Structure (SMILES)	INHIBITION [%]
COCCN1C[C@H]2[C@@H](C1)N(Cc1cnn(C)c1)CC[C@H]2OC	-4.88
Cc1cc(N(C)CCOc2ccccc2F)nc(N)n1	65.7
CC(=O)c1nn(-c2ccccc2)c(C)c1C(C)=O	10.6
CCc1cnc(CNC(=O)N2CCCC(c3ncc[nH]3)C2)s1 (stereo not given)	40.6
O=C(NCCc1ccccc1)N1C[C@@H]2C[C@H](C(=O)N3CCCC3)[C@H](C1)O2	57.1
CCSc1ccccc1C(=O)NCCn1nc(-n2cncn2)ccc1=O	16.5
O=C(N1CCCC1)N1CCC2(CC1)COCCN(Cc1cccnc1)C2	41.6
Nc1nc(CN2CCCCC2Cn2cncn2)nc2ccccc12 (stereo not given)	32.9
CN(Cc1noc2c1CCCC2)C(=O)Nc1ccc2oc(=O)n(C)c2c1	36.4
CN(Cc1ccc(C(=O)Nc2sccc2C#N)cc1)Cc1ccno1	15.9
CCOc1cccc2c1OCC(=O)N(c1ccc3c(c1)OCCO3)C2	56.5
O=S(=O)(c1ccccc1)N1CCC2(CCCN2Cc2cccc(Cl)c2)C1 (stereo not given)	61.8
Cn1ccc2ccc(C(=O)N3CCN(C(=O)N4CCOCC4)CC3)cc21	40.1
CC(C)(C)c1ncc(C(=O)NCCNS(C)(=O)=O)s1	-33.9
Cc1oc(C(=O)O)cc1S(=O)(=O)Nc1ccc(Br)cc1Cl	-18.8
Cc1cnn(CC2CCCN2C(=O)Cc2c(C)nc(C)[nH]c2=O)c1 (stereo not given)	31.8
O[C@@]1(c2ccccn2)CC[C@H]2CN(Cc3cccc(Cl)c3Cl)C[C@H]21	61.4
COCC1CN(S(=O)(=O)c2cccc(F)c2)Cc2nccn2C1 (stereo not given)	41.2
Cn1nc(C2CCCN(Cc3ccccc3)C2)c2nccnc21 (stereo not given)	64.9
O=C(CC1CCN(c2cccnn2)CC1)Nc1cccnc1	21.1
CCCN(CCC)C(=O)CN(C)Cc1cnc(C)s1	23.2
CCc1n[nH]c(C2CN(C(=O)c3nc(C)ncc3Cl)CCO2)n1 (stereo not given)	37.5
NS(=O)(=O)N1CCc2ccc(NC(=O)Cc3ccc(F)cc3)cc21	22.9
CCC(C(=O)NC1CCCCC1)n1cccc(OC)c1=O (stereo not given)	-1.83
CNC(=O)CCOC(=O)c1cccc(-n2cccn2)c1	77.7
c1c[nH]c2nc(C3CCNC3)nc-2c1 (stereo not given)	19.3
CS(=O)(=O)N1CCC2(CC1)CC(NCC1CC1)c1ccccc12 (stereo not given)	59.3
